# Assay outcomes as filed in PubChem BioAssay.
# Most compounds without a hit are left out; they make up all but 1.1% or so of the library.
# HEK293 viab – reduces viability of HEK-293 SNCA reporter cells. HEK-293-SNCA-luc viability, GF-AFC fluorescence, 24 h. Potency, µM (top dose mostly 57.1 µM), for inactives: at the highest dose activity change, negative = cytotoxicity, usual class: cytotoxic. actives 0.12% (n = 150,000). AID 1671193;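 further: potency means the concentration at half of the fitted maximal effect; 0% = DMSO-treated cells and -100% = medium-only wells without cells; nearly all actives have a fitted effect of over 30% in size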
#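 Cytotoxicity counterscreen: after 24 h compound treatment of genome-edited SNCA-luciferase HEK-293 cells, live-cell protease substrate GF-AFC read by fluorescence after 30 min; activity scaled between DMSO (0%) and medium-only (-100%), curves Hill-fitted.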
# GPT2 inh – inhibitors of human GPT2 alanine aminotransferase. Q8TD30. actives 0.25% (n = 100,000). Recombinant GPT2, coupled pyruvate oxidase/HRP Amplex Red fluorescence. Potency, µM (highest dose often 57.7 µM), without a hit: at the highest dose activity change, negative = inhibition, hits mostly inhibitors. AID 1671188; further: potency means the concentration at half of the fitted maximal effect; nearly all actives have a fitted effect of over 60% in size
#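 Fluorescence of coupled pyruvate oxidase/HRP/Amplex Red system (50uM Amplex, 30 min, dark) reports pyruvate formed by GPT2. Enzyme reaction: 10ng/uL GPT2, 2mM L-alanine, 250uM a-KG, 30 min room temperature, pH 7.5; 50uM AOA control.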
# IP6K1 inhibitor – inhibitors of human IP6K1; actives 0.81% (n = 140,000); Q92551; IP6K1 kinase, ADP-Glo luminescence, 2 h; active compounds read low; activity change, % (series mostly up to about 58 µM); in the data active means activity change below about -25%
# Target sequence (Q92551 whole entry, looked up): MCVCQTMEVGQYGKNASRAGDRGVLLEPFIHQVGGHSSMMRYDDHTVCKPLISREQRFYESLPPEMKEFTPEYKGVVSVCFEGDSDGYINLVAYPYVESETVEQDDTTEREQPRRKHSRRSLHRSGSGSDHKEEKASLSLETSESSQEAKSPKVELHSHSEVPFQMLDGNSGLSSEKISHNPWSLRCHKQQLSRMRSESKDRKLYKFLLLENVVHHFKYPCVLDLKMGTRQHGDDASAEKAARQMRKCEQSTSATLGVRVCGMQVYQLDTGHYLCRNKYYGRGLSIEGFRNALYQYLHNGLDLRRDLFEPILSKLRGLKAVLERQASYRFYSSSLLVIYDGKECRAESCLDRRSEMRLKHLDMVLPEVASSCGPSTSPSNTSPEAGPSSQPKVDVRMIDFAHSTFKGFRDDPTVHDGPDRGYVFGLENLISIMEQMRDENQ
#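 ADP-Glo luminescence measures ADP made by human IP6K1 during a 2 h RT reaction with ATP/IP6 (mix at 1.3 mM/130 uM); top library doses 57.5 and 19.1 uM final.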
# SNCA expr inh – inhibitors of alpha-synuclein (SNCA) gene expression. AID 1671194. Potency, µM (series often up to 57.2 µM), for inactives: at the top dose activity change, negative = inhibition, actives largely listed as inhibitors. HEK-293 SNCA-luciferase knock-in, luminescence, 24 h. actives 0.17% (n = 140,000);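 further: potency means the concentration at half of the fitted maximal effect; plate controls were DMSO cells for no effect and cell-free wells for full effect; nearly all actives have a fitted effect of over 45% in size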
# IP6K1 inh cnf – confirmation of human IP6K1 inhibitors. shares compounds with IP6K1 inhibitor. recombinant IP6K1 kinase, ADP-Glo luminescence, 2 h. Potency, µM (doses to about 49 µM), inactives show top-dose activity change, negative = inhibition, actives largely listed as inhibitors. actives 13% (n = 1,200). AID 1645852; further: potency means the concentration at half of the fitted maximal effect; nearly all actives have a fitted effect of over 65% in size
# Starred values were filed as active, the others as inactive; i = inactive; ? = inconclusive; nt = no result shown; [ ] = dose if it differs, or a comment. Unless noted, the call rests on the fitted dose curve; in most records, active means well fitted curve in the direction sought with a large enough effect; inconclusive means small, poorly fitted or top-dose-only effect, or another doubt; inactive means no such curve, though single readings can be large; an effect the other way counts as inactive or inconclusive. Unless noted, on the % scale 0 is the no-effect control and ±100 the full control effect.
SMILES,HEK293 viab,GPT2 inh,IP6K1 inhibitor,SNCA expr inh,IP6K1 inh cnf
Cc1cc(C)cc(-c2ccc(CN3CCCC3C(=O)NCc3ccc4c(c3)OCO4)cc2)c1 (stereo not given),2%,4%,-8,-16%,nt
CCc1nc(C)sc1C(=O)N1CCCC(c2[nH]ncc2-c2ccccc2)C1 (stereo not given),-15%,-23%[11.5 µM],-30*,-9%,-19%
O=C(NCc1ccccc1)c1csc(N2CCN(c3ccc(Cl)cc3)CC2)n1,?,i,-8,?,nt
CCOC(=O)C1CCCN(Cc2cn3c(-c4ccc(Br)cc4)nnc3s2)C1 (stereo not given),-16%,nt,-9,-12%,nt
Cc1nn(-c2ccccc2)c2c1C(C(C)C)N(C1CCN(C(=O)c3ccccc3F)C1)C2=O (stereo not given),nt,nt,4,nt,nt
Cc1ccc(-c2csc3ncnc(Nc4ccc(C(=O)O)cc4)c23)cc1,-6%,nt,-25*,22%,-25%
CCn1c(=O)c2ccnn2c2ccc(C(=O)Nc3ccc(C)c(F)c3)cc21,-16%,1%,5,-17%,nt
Cc1cc(C(C)Nc2ccccc2C(=O)O)c2nc(N3CCOCC3)cc(=O)n2c1 (stereo not given),-18%,i,1,nt,-11%
Cc1nn(-c2ccccc2)c2c1C(C)N(C1CN(C(=O)c3ccc(C(F)(F)F)cc3)C1)C2=O (stereo not given),nt,nt,-3,nt,nt
C#CCNC(=O)C1CCCCN1Cc1ccc(-c2ccsc2)cc1 (stereo not given),7%,-4%,9,-7%,nt
O=C(NOCC(O)CO)c1ccc(F)c(F)c1Nc1ccc(I)cc1F (stereo not given),-2%,i,-5,nt,nt
COc1ccc(C(=O)N(Cc2cc(OC)c(OC)c(OC)c2)CC2CCCO2)cc1 (stereo not given),?,nt,-25*,25%,5%
CN1C[C@@H](NC(=O)Nc2ccccc2)C[C@H]1c1nc(-c2ccccc2)no1,2%[87.6 µM],i,-25*,49%[87.6 µM],?
Cc1ccc(Cl)cc1NC(=O)N1CCN(C)c2ncccc21,4%,nt,-6,-23%,nt
Cc1ccc(-c2nnc3ccc(Nc4cccc(N(C)C)c4)nn23)nc1,-9%[87.6 µM],2%[88.5 µM],-25*,3%[87.6 µM],-11%
Cc1c(Cl)cccc1NC(=O)CSc1nc(=O)[nH]c2c1CCCC2,-2%,nt,-27*,-4%,-16%
COc1ccc(-c2nc(C)nc3c2CCN(C(=O)c2ccc(C(F)(F)F)cc2)CC3)cc1,-5%,?,14,-6%,nt
CC(C(=O)NCc1ccccc1Cl)n1ccc2cc(S(=O)(=O)N3CCCCC3)ccc21 (stereo not given),-4%,nt,37,-27%,nt
Cc1ccccc1-c1[nH]nc2ncc(-c3cccc(O)c3)nc12,-18%[87.6 µM],0%[88.5 µM],4,-12%[87.6 µM],nt
CC(C)c1ccc(-c2nc(C(N)=O)c3c(n2)n(-c2ccc4c(c2)OCO4)c(=O)n3C)cc1,7%,nt,-1,23%,nt
CC[C@H](CC#N)OC(=O)N[C@@H](C)c1cccc(NC(=O)Nc2ccc(-c3cnco3)c(OC)c2)c1,?,4%,-39*,?,?
CNC(=O)c1ccc(NC(=O)c2nsc3ccccc23)cc1,-7%,nt,-27*,-71%,?
Cc1ccc(S(=O)(=O)N2CCCc3cc(NS(=O)(=O)c4cccc(Cl)c4)ccc32)cc1,-23%,nt,-26*,?,6%
CCN(CC)S(=O)(=O)c1ccc2c(c1)N(CC(=O)N1CCN(c3ccc(F)cc3)CC1)C(=O)CO2,?,nt,-2,-3%,nt
Cc1nn(-c2ccccc2)c2c1C(C1CC1)N(CC1CN(C(=O)c3cccnc3)C1)C2=O (stereo not given),nt,nt,8,nt,nt
SMILES,HEK293 viab,GPT2 inh,IP6K1 inhibitor,SNCA expr inh,IP6K1 inh cnf
COc1ccccc1-c1ccc(CN2CCCCC2C(=O)NCc2cccc(F)c2)cc1 (stereo not given),nt,nt,6,nt,nt
Cc1ccccc1-c1cc(C(=O)NCc2cnn(C)c2)c2c(c1)N(C)CCO2,-14%[87.6 µM],i,-25*,?,?
Cn1cc(-c2ccc3nnc(Sc4ccc5ncccc5c4)n3n2)cn1,-5%,3%,nt,20%,nt
O=C(Nc1ccc2nc3n(c(=O)c2c1)CCCCC3)c1cccc(C(F)(F)F)c1,?,nt,-25*,-21%,5%
Oc1ccccc1CN1CCNc2cc(Nc3cccnc3)ncc2C1,-14%[87.6 µM],1%[88.5 µM],-22,15%[87.6 µM],nt
Clc1ccccc1-c1nccc(NCCN2CCOCC2)n1,0%,nt,nt,70%,nt
O=C(O)CCc1ccc(-c2ccccc2)n1-c1ccc(C(=O)O)cc1,7%,nt,-27*,12%,-12%
Cc1ccc(/C=C/c2nc3ccccc3n2S(=O)(=O)c2ccc(Br)cc2)cc1,-8%,nt,1,?,nt
NC(=O)CSc1oc(-c2ccco2)nc1S(=O)(=O)c1ccc(Cl)cc1,6%,nt,-22,-23%,nt
CCOC(=O)c1cnc2ccc(Cl)cc2c1Nc1ccc(N2CCOCC2)cc1,-6%,nt,-25*,-26%,-13%
Cc1nn(-c2ccccc2)c2sc(C(=O)Nc3cccc(O)c3)cc12,?,nt,-27*,?,?
COc1cccc(-c2noc(CC3CCN(C(=O)COc4cccc(C)c4)CC3)n2)c1,-12%,0%,-25*,-17%,-18%
CCOC(=O)C1CCN(Cc2cn3c(-c4ccc(OC)cc4)nnc3s2)CC1,-8%,nt,-25*,40%,13%
NC(=O)NC1N=C([O][Al])NC1=O (stereo not given),-25%[23.9 µM],i,-31*,-36%[25.6 µM],2%
COc1ccc(-c2nc(-c3c(C)noc3C)cc3cc(CN(C)C)oc23)cn1,-3%[87.6 µM],2%[88.5 µM],-49*,-11%[87.6 µM],?
CC(C(=O)NCc1ccccc1)N1Cc2ccccc2C1=O (stereo not given),3%,nt,3,0%,nt
COc1ccc(C(=O)N2CCC3(C2)C(=O)N(CCc2ccccc2)c2ccccc23)cc1 (stereo not given),?,3%,-1,-11%,nt
O=C(c1[nH]nc2c1CCc1ccccc1-2)N1CCC(c2noc(-c3ccccn3)n2)C1 (stereo not given),-7%,-12%,7,-15%,nt
COc1ccnc(-c2nnc3ccc(N(C)c4ccccc4)nn23)c1,?,1%[88.5 µM],-39*,?,?
Clc1cccc(-c2ccc(CN3CCN(C4CCNC4)CC3)o2)c1 (stereo not given),1%,1%,-28*,43%,-24%
COc1ccc(CC(=O)N2C[C@@H](CO)[C@@H]3Oc4ccccc4[C@@H]32)cc1,nt,nt,20,nt,nt
